# Test results taken from the supplement of paper PMC10503962.
# System: Trichuris muris adult worms
# Experiment: mean motility score (Paragon pixel variance) of adult worms (arbitrary units); higher = more motile worms, i.e. less anthelmintic effect; extreme values may be limits of the assay
# Conditions: 100 µM; 24 h
# Procedure: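 Primary ex vivo screen of 409 approved drugs against adult Trichuris muris worms: one worm per well in RPMI-1640 with penicillin/streptomycin, 100 µM drug in 1% DMSO, 37 °C, 5% CO2 for 24 h. Motility was recorded with INVAPP (200-frame movies) and scored with the Paragon pixel-variance algorithm. Values are means of triplicate wells run on three occasions; levamisole was the positive control and DMSO the negative control.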
row,SMILES,mean motility score
1,CCOC(=O)N1CCC(=C2c3ccc(Cl)cc3CCc3cccnc32)CC1.Cl [loratadine hydrochloride],0
2,CC(N/C(=N/C#N)Nc1ccncc1)C(C)(C)C.O (stereo not given) [pinacidil monohydrate],2490
3,CN(C)CC[C@@H](c1ccc(Cl)cc1)c1ccccn1.O=C(O)/C=C\C(=O)O [dexchlorpheniramine maleate],1140
4,Clc1ccc2c(c1)C(N1CCNCC1)=Nc1ccccc1O2 [amoxapine],804
5,Clc1ccccc1C(c1ccccc1)(c1ccccc1)n1ccnc1 [clotrimazole],0
6,CNCCC=C1c2ccccc2CCc2ccccc21 [nortriptyline],911
7,CCOC(=O)[C@H](CCc1ccccc1)N[C@@H](C)C(=O)N1[C@H](C(=O)O)C[C@@H]2CCC[C@@H]21 [ramipril],3060
8,CC/C(=C(\c1ccccc1)c1ccc(OCCN(C)C)cc1)c1ccccc1 [tamoxifen],165
9,O=C1C(O)=C([C@H]2CC[C@H](c3ccc(Cl)cc3)CC2)C(=O)c2ccccc21 [atovaquone],1650
10,C#CCN(C)Cc1ccccc1 [pargyline],2290
11,CC1(C)NC(=O)N(c2ccc([N+](=O)[O-])c(C(F)(F)F)c2)C1=O [nilutamide],1900
12,O=C(CCCCCCC(=O)Nc1ccccc1)NO [vorinostat],1260
13,CCOC(=O)[C@H](CCc1ccccc1)N[C@@H](C)C(=O)N1Cc2ccccc2C[C@H]1C(=O)O.Cl [quinapril hydrochloride],4700
14,C#C[C@]1(O)CC[C@H]2[C@@H]3CCc4cc(O)ccc4[C@H]3CC[C@@]21C [ethinyl estradiol],3320
15,CC/C=C\C/C=C\C/C=C\C/C=C\C/C=C\C/C=C\CCC(=O)O [doconexent],4100
16,N#CC[C@H](C1CCCC1)n1cc(-c2ncnc3[nH]ccc23)cn1 [ruxolitinib],3070
17,CN1CCc2cccc3c2[C@H]1Cc1ccc(O)c(O)c1-3 [apomorphine],2320
18,CCN[C@H]1C[C@H](C)S(=O)(=O)c2sc(S(N)(=O)=O)cc21 [dorzolamide],2540
19,NS(=O)(=O)c1cc(Cl)c(Cl)c(S(N)(=O)=O)c1 [dichlorphenamide],752
20,CC(=O)N1CCN(c2ccc(OC[C@@H]3CO[C@@](Cn4ccnc4)(c4ccc(Cl)cc4Cl)O3)cc2)CC1 [ketoconazole],1360

row,SMILES,mean motility score
1,Oc1nc2ccccc2n1C1CCN(CCCC(c2ccc(F)cc2)c2ccc(F)cc2)CC1 [pimozide],0
2,Nc1nc(O)c2ncn(COC(CO)CO)c2n1 [ganciclovir],2950
3,NNCCc1ccccc1 [phenelzine],3810
4,COc1cc2ncnc(Nc3ccc(F)c(Cl)c3)c2cc1OCCCN1CCOCC1 [gefitinib],1080
5,N=C(NCCCCCCNC(=N)NC(=N)Nc1ccc(Cl)cc1)NC(=N)Nc1ccc(Cl)cc1 [chlorhexidine],320
6,CC(=O)Nc1cccc(-n2c(=O)n(C3CC3)c(=O)c3c(Nc4ccc(I)cc4F)n(C)c(=O)c(C)c32)c1 [trametinib],2980
7,C=C(CC)C(=O)c1ccc(OCC(=O)O)c(Cl)c1Cl [ethacrynic acid],215
8,CC(CCc1ccc(O)cc1)NCCc1ccc(O)c(O)c1 (stereo not given) [dobutamine],2870
9,CC1=NS(=O)(=O)c2cc(Cl)ccc2N1 [diazoxide],3260
10,COCCOC(=O)C1=C(C)NC(C)=C(C(=O)OC(C)C)C1c1cccc([N+](=O)[O-])c1 (stereo not given) [nimodipine],112
11,CN(C)CCCOc1nn(Cc2ccccc2)c2ccccc12.Cl [benzydamine hydrochloride],3530
12,CCN(CC)C(C)CN1c2ccccc2Sc2ccccc21.Cl (stereo not given) [ethopropazine hydrochloride],114
13,CN(C)C(=O)C(CCN1CCC(O)(c2ccc(Cl)cc2)CC1)(c1ccccc1)c1ccccc1 [loperamide],0
14,c1cnc(N2CCN(Cc3ccc4c(c3)OCO4)CC2)nc1 [piribedil],1950
15,COc1ccc(-c2ccc3cc(C(=O)O)ccc3c2)cc1C12CC3CC(CC(C3)C1)C2 [adapalene],3410
16,Cc1ccc(O)c(-n2nc3ccccc3n2)c1 [drometrizole],2400
17,C[C@@H]1[C@H](O)[C@@H](C)/C=C/C=C/C=C/C=C/C=C/C=C/C=C/[C@H](O[C@@H]2O[C@H](C)[C@@H](O)[C@H](N)[C@@H]2O)C[C@@H]2O[C@](O)(C[C@@H](O)C[C@@H](O)[C@H](O)CC[C@@H](O)C[C@@H](O)CC(=O)O[C@H]1C)C[C@H](O)[C@H]2C(=O)O [amphotericin B],656
18,CN1CCC(=C2c3ccccc3C=Cc3ccccc32)CC1 [cyproheptadine],417
19,Cn1cnc2c(F)c(Nc3ccc(Br)cc3Cl)c(C(=O)NOCCO)cc21 [selumetinib],3500
20,CCc1cccc2c3c([nH]c12)C(CC)(CC(=O)O)OCC3 (stereo not given) [etodolac],2190
